# Compounds with a hit are over-represented: about 11% of the library has one in this group of screens.
# Pf growth 96h – inhibits malaria parasite growth, 96 h. Potency, µM (titrated, usually from 28.7 µM), for the others: top-dose activity change, negative = inhibition, most hits filed as inhibitors. AID 504834. P. falciparum luciferase reporter growth, 96 h. 320,000 compounds, 6.9% hits
#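 Readout is luminescence from an integrated firefly luciferase in P. falciparum. Red cells, 2% hematocrit and 0.05% parasitemia final, were cultured with compound through two parasite generations (96 hours) at 37 C, 5% CO2.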
# Pf growth 48h – inhibits P. falciparum growth in the first generation, 48 h; P. falciparum luciferase growth in erythrocytes, 48 h; Potency, µM (series often up to 28.7 µM), inactives show at the highest dose activity change, negative = inhibition, actives largely listed as inhibitors; 310,000 compounds, 5.9% hits
#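 First compound was added to culture medium, then infected red cells at 0.1% parasitemia and 2% hematocrit (final). After incubation at 37 C under 5% CO2, luciferase detection reagent was dispensed and light output recorded.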
# AmpC no deterg – blocks E. coli AmpC beta-lactamase in detergent-free assay | P00811 | AmpC nitrocefin hydrolysis, absorbance 480 nm, 0.0001% Triton | Potency, µM (top dose mostly 57.1 µM), for the others: top-dose activity change, negative = inhibition, hits mostly inhibitors | 330,000 compounds, 0.52% hits;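 also: plate controls were no compound for no effect and no enzyme for full effect; nearly all actives have a fitted effect of over 20% in size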
# Target sequence (P00811 whole entry, looked up): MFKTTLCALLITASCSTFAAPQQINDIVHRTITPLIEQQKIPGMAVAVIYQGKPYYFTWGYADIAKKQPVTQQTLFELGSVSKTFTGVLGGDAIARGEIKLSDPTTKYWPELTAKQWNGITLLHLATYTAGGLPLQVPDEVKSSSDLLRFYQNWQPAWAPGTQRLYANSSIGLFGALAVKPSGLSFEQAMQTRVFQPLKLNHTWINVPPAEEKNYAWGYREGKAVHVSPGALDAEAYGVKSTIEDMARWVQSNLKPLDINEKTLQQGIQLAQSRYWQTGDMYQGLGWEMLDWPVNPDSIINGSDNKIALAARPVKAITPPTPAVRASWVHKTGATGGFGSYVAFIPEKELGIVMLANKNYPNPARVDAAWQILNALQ
#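 AmpC (5.3 nM in the dispensed reagent) in 20 mM phosphate pH 7.0 with 0.01% (detergent screen) or 0.0001% Triton X-100 was preincubated with compounds for 15 min at room temperature. Nitrocefin was then added from an 800 uM solution, and hydrolysis was followed at 480 nm.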
# AmpC detergent – inhibitors of E. coli AmpC beta-lactamase with detergent. Potency, µM (highest dose often 114 µM), for the others: at the top dose activity change, negative = inhibition, actives largely listed as inhibitors. AID 485294. AmpC hydrolysis of nitrocefin, absorbance 480 nm, 0.01% Triton. P00811. 370,000 compounds, 0.041% hits;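 also: 0% = no-compound wells and -100% = no-enzyme wells; nearly all actives have a fitted effect of over 25% in size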
#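 20 mM phosphate pH 7.0 + 0.01% (detergent screen) or 0.0001% Triton X-100; 5.3 nM AmpC reagent; cpd preinc 15 min RT; nitrocefin (800 uM stock) to start; A480 q20 s × 4 min; Activity was normalised to no-enzyme and no-compound control wells.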
# AMA1 RON2 block – disrupts binding of P. falciparum AMA1 to RON2; AlphaScreen AMA1-biotinylated RON2 peptide binding; 360,000 compounds, 0.2% hits; Potency, µM (titrated, usually from 58.2 µM), without a hit: top-dose activity change, negative = inhibition, most hits filed as inhibitors;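 also: 0% = vehicle wells and -100% = peptide control; nearly all actives have a fitted effect of over 45% in size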
#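 AMA1 (3D7) with his tag at 25 nM final met compounds first, then biotinylated RON2 peptide at 25 nM; detection used donor plus acceptor beads, 10 µg/mL apiece, read by AlphaScreen after 30 min at room temperature.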
# HCV inhibitor – HCV inhibition; AID 651820; 340,000 compounds, 3.4% hits; Potency, µM (titrated, usually from 41.8 µM), inactives show at the highest dose activity change, negative = inhibition, usual class: inhibitors; Huh7.5.1 HCVcc-Cre infection, luciferase reporter, 44 h
#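 Reporter virus HCVcc-Cre (~0.5 moi) infects cells exposed to compound; seeding density 1,000 cells/well with 4 h settling beforehand. Luminescence, 15 sec read, taken 44 h post-infection following a 15 min RT substrate incubation.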
# Starred values were filed as active, the others as inactive; i = inactive; ? = inconclusive; · = no result shown. Calls follow the shape of the dose curve; as a rule, active = well fitted curve in the direction sought with a large enough effect; inconclusive = small, poorly fitted or top-dose-only effect, or another doubt; inactive = no such curve, though single readings can be large; an effect the other way counts as inactive or inconclusive. Unless noted, % is scaled to controls: 0 for no effect and ±100 for the full control effect; potency is read from the fitted curve at half-maximal effect.
SMILES,Pf growth 96h,Pf growth 48h,AmpC no deterg,AmpC detergent,AMA1 RON2 block,HCV inhibitor
COC(=O)c1sc2cccc(F)c2c1S(=O)(=O)Nc1cc(C)c(Cl)cc1OC,·,·,·,13%,·,·
C/C(=N\Nc1cccc2cccnc12)c1ccccc1O,i,368%,-16%,2%,1%,10%
Cc1ccc(/C=C2\CCOC2=O)cc1,11%,?,-14%,-6%,3%,-6%
COc1cc2nc(Nc3ccc(C)c(Cl)c3)nc(N)c2cc1OC,41%,0.59µM*,44%,-5%,?,?
COc1ccc(NC(=S)NN2CCN(C)CC2)cc1OC,2.3µM*,24%,-19%,-12%,-1%,11%
Cc1cc(=O)[nH]c(N=N/C(=N/Nc2ccc(O)cc2)c2ccccc2)n1,·,?,-18%,4%,0%,6%
COc1cc(OC)c2ccc(=O)oc2c1C(CCN1CCOCC1)c1ccc2c(c1)OCO2 (stereo not drawn),·,·,178%,·,-18%,2%
Cc1cc(C)c2[nH]c(=O)c(C(c3nnnn3C(C)(C)C)N(Cc3ccco3)CC3CCCO3)cc2c1 (stereo not drawn),1.9µM*,·,50%,0%,-4%,-8%
Cc1ncc(CO)c(/C=N/NC(=S)Nc2ccc(C(C)C)cc2)c1O,12µM*,?,-21%,-15%,90%,11µM*
COc1ccc(Nc2ncnc3nc[nH]c23)cc1OC,-16%,14%,13µM*,?,1%,?
COc1ccccc1CNC(=O)COC(=O)C1=COCCO1,5.2µM*,4%,-15%,-23%,1%,19%
CCCCNC(=O)C1CCCN(Cc2nc(-c3ccc(Cl)cc3)oc2C)C1 (stereo not drawn),·,·,·,24%,·,·
Cc1nc2nc(SCC(=O)NCCCN3CCCCC3)nn2c(C)c1Cc1ccccc1,-18%,?,11%,-8%,-6%,?
S=C(NCc1ccco1)Nc1cc(Cl)c(Cl)cc1Cl,-19%,12%,-32%,?,24%,25µM*
S=C(NCCCN1CCOCC1)NN=C1c2ccccc2-c2ccccc21,·,·,·,·,22%,·
COc1ccc(NC(=O)c2ccc3oc(=O)c(S(=O)(=O)c4ccc(C)cc4)cc3c2)cc1OC,·,·,·,-1%,·,·
CCN1CCN(Cc2c(O)ccc3c(=O)c(Oc4ccccc4C(C)C)c(C(F)(F)F)oc23)CC1,·,·,·,4%,·,·
C/C=C(\C)C(=O)NCCN1C2=NC[C@@H](Cc3ccccc3)N2C[C@H]1Cc1ccc(O)cc1,17%,31%,-1%,6%,-6%,15%
CCOC(=O)c1ccc(NC(=O)CSc2ccc3ccccc3n2)cc1,·,·,·,-4%,·,·
COc1cc(CN(C(=O)c2ccc(OC(C)C)cc2)c2ccccn2)cc(OC)c1OC,·,·,·,-2%,·,·
Cc1cccc(NS(=O)(=O)c2ccc(C(=O)NCC3(N4CCCCC4)CCCCC3)cc2)c1C,0%,2.6µM*,4%,4%,-21%,?
COc1ccc(S(=O)(=O)N2CCOCC2)cc1NC(=O)CCCOc1ccccc1,·,·,11%,·,11%,-9%
COC(=O)c1cc(C)nc2c1c(=O)nc(SCc1ccccc1C)n2C1CC1,·,·,·,-4%,·,·
O=C(Nc1ccc(F)cc1)N1CCN2C(=O)c3ccccc3C12c1ccccc1 (stereo not drawn),13µM*,·,3%,?,-4%,1%
CC(Sc1nc2c([nH]c3ccccc32)c(=O)n1-c1ccccc1)c1ccccc1 (stereo not drawn),·,·,·,5%,·,·
CCOC(=O)c1[nH]c(C)c(C(=O)OCCOc2cccc(C)c2)c1C,2.6µM*,7.4µM*,-28%,-11%,-14%,?
CCSc1nc2sc3c(c2c(=O)n1-c1ccccc1)CCN(C(C)C)C3,0.83µM*,1.5µM*,7%,-5%,-7%,?
